Measurements published in PubChem BioAssay AID1159580 (chemical genetic matrix, 2015).
The whole screen tested about 5,500 compounds, of which about 2,000 (36%) were called active. About 18% were inconclusive and are not listed. Rule as the data show it: active = normalized growth mostly below about 0.91 (no sharp cut-off); inconclusive = no clear call, values can overlap the other calls; inactive = mostly above about 0.92. The list shows a part of the results.

Test: chemical genetic growth profiling, strain panel (AID 1159580);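 also: tested at 20 µM; growth read once vehicle control cultures reached saturation at 30 °C; 1 = growth at the plate median or of vehicle wells; lower values mean less growth of the strain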
Settings: growth OD

Measured: normalized growth

C[N+]1(C)C2CC(OC(=O)[C@@H](CO)c3ccccc3)CC1C1OC12 (stereo partly drawn)
inactive: S. cerevisiae deletion strains, locus YJR066W, strain TOR1, hits give low values 0.976 | S. cerevisiae deletion strains, locus YJR075W, strain HOC1, hits give low values 1.01 | S. cerevisiae deletion strains, locus YKL009W, strain mrt4, hits give low values 1 | S. cerevisiae deletion strains, locus YKL068W, hits give low values 1 | S. cerevisiae deletion strains, locus YKL085W, strain MDH1 (second series), hits give low values 1.01 | S. cerevisiae deletion strains, locus YKL085W, strain MDH1, hits give low values 1.01 | S. cerevisiae deletion strains, locus YKL160W, strain elf1, hits give low values 0.955 | S. cerevisiae deletion strains, locus YKL190W, strain CNB1, hits give low values 1.03 | S. cerevisiae deletion strains, locus YKR001C, strain vps1, hits give low values 1.02 | S. cerevisiae deletion strains, locus YKR026C, strain gcn3, hits give low values 0.984 | S. cerevisiae deletion strains, locus YKR091W, strain srl3, hits give low values 0.968 | S. cerevisiae deletion strains, locus YLL001W, strain dnm1, hits give low values 0.933 | S. cerevisiae deletion strains, locus YLL026W, hits give low values 0.985 | S. cerevisiae deletion strains, locus YLL041C, strain sdh2, hits give low values 0.984 | S. cerevisiae deletion strains, locus YLR027C, strain aat2, hits give low values 0.982 | S. cerevisiae deletion strains, locus YLR039C, strain RIC1, hits give low values 1.02 | S. cerevisiae deletion strains, locus YLR058C, strain SHM2, hits give low values 1.02 | S. cerevisiae deletion strains, locus YLR102C, strain apc9, hits give low values 1.02 | S. cerevisiae deletion strains, locus YLR113W, strain HOG1, hits give low values 1 | S. cerevisiae deletion strains, locus YLR221C, strain rsa3, hits give low values 0.91 | S. cerevisiae deletion strains, locus YLR258W, strain gsy2, hits give low values 0.969 | S. cerevisiae deletion strains, locus YLR262C, strain YPT6 (second series), hits give low values 0.973 | S. cerevisiae deletion strains, locus YLR262C, strain YPT6, hits give low values 1.06 | S. cerevisiae deletion strains, locus YLR268W, strain sec22, hits give low values 1.03 | S. cerevisiae deletion strains, locus YLR320W, strain mms22, hits give low values 0.94 | S. cerevisiae deletion strains, locus YLR330W, strain CHS5, hits give low values 1.02 | S. cerevisiae deletion strains, locus YLR342W, strain FKS1 (second series), hits give low values 1.03 | S. cerevisiae deletion strains, locus YLR342W, strain FKS1, hits give low values 0.962 | S. cerevisiae deletion strains, locus YLR357W, strain rsc2, hits give low values 0.979 | S. cerevisiae deletion strains, locus YLR370C, strain arc18, hits give low values 0.948 | S. cerevisiae deletion strains, locus YLR371W, strain rom2, hits give low values 1 | S. cerevisiae deletion strains, locus YLR384C, strain iki3, hits give low values 0.97 | S. cerevisiae deletion strains, locus YLR418C, strain cdc73, hits give low values 1.05 | S. cerevisiae deletion strains, locus YML016C, strain PPZ1, hits give low values 1.01 | S. cerevisiae deletion strains, locus YML032C, strain rad52, hits give low values 1.01 | S. cerevisiae deletion strains, locus YML124C, strain tub3, hits give low values 1.03 | S. cerevisiae deletion strains, locus YMR058W, strain fet3, hits give low values 0.973 | S. cerevisiae deletion strains, locus YMR078C, strain ctf18, hits give low values 1.02 | S. cerevisiae deletion strains, locus YMR125W, strain sto1, hits give low values 0.962 | S. cerevisiae deletion strains, locus YMR129W, hits give low values 0.982 | S. cerevisiae deletion strains, locus YMR205C, strain PFK2, hits give low values 0.956 | S. cerevisiae deletion strains, locus YMR223W, strain ubp8, hits give low values 1.05 | S. cerevisiae deletion strains, locus YMR231W, strain pep5, hits give low values 0.989 | S. cerevisiae deletion strains, locus YMR307W, strain GAS1, hits give low values 1.05 | S. cerevisiae deletion strains, locus YNL067W, strain RPL9B, hits give low values 1.02 | S. cerevisiae deletion strains, locus YNL071W, strain lat1, hits give low values 0.978 | S. cerevisiae deletion strains, locus YNL183C, strain NPR1, hits give low values 0.957 | S. cerevisiae deletion strains, locus YNL209W, strain ssb2, hits give low values 0.959 | S. cerevisiae deletion strains, locus YNL233W, strain BNI4, hits give low values 1.01 | S. cerevisiae deletion strains, locus YNL248C, strain rpa49, hits give low values 0.971 | S. cerevisiae deletion strains, locus YNL250W, strain rad50, hits give low values 1.02 | S. cerevisiae deletion strains, locus YNL271C, strain bni1, hits give low values 1.01 | S. cerevisiae deletion strains, locus YNL298W, strain CLA4, hits give low values 1.02 | S. cerevisiae deletion strains, locus YNL307C, strain MCK1, hits give low values 1.02 | S. cerevisiae deletion strains, locus YNL322C, strain KRE1 (second series), hits give low values 0.936 | S. cerevisiae deletion strains, locus YNR049C, strain mso1, hits give low values 0.964 | S. cerevisiae deletion strains, locus YNR052C, strain pop2, hits give low values 1.02 | S. cerevisiae deletion strains, locus YOL012C, strain htz1 1.54 | S. cerevisiae deletion strains, locus YOL147C, strain pex11, hits give low values 1.03 | S. cerevisiae deletion strains, locus YOR001W, strain rrp6, hits give low values 1.04 | S. cerevisiae deletion strains, locus YOR061W, strain CKA2, hits give low values 1.01 | S. cerevisiae deletion strains, locus YOR069W, strain VPS5, hits give low values 1.01 | S. cerevisiae deletion strains, locus YOR070C, strain gyp1, hits give low values 0.99 | S. cerevisiae deletion strains, locus YOR080W, strain dia2, hits give low values 0.952 | S. cerevisiae deletion strains, locus YOR083W, strain WHI5, hits give low values 0.962 | S. cerevisiae deletion strains, locus YOR106W, strain vam3, hits give low values 0.933 | S. cerevisiae deletion strains, locus YOR136W, strain idh2, hits give low values 1.02 | S. cerevisiae deletion strains, locus YOR144C, strain elg1, hits give low values 1.01 | S. cerevisiae deletion strains, locus YOR184W, strain ser1, hits give low values 1.03 | S. cerevisiae deletion strains, locus YOR231W, strain MKK1, hits give low values 0.998 | S. cerevisiae deletion strains, locus YOR265W, strain rbl2, hits give low values 0.965 | S. cerevisiae deletion strains, locus YOR270C, strain vph1, hits give low values 0.935 | S. cerevisiae deletion strains, locus YOR316C, strain cot1, hits give low values 1.02 | S. cerevisiae deletion strains, locus YPL051W, strain arl3, hits give low values 0.988 | S. cerevisiae deletion strains, locus YPL055C, strain LGE1, hits give low values 1.05 | S. cerevisiae deletion strains, locus YPL078C, strain atp4, hits give low values 0.956 | S. cerevisiae deletion strains, locus YPL106C, strain sse1, hits give low values 0.94 | S. cerevisiae deletion strains, locus YPL240C, strain hsp82, hits give low values 0.978 | S. cerevisiae deletion strains, locus YPL241C, strain CIN2, hits give low values 1.01 | S. cerevisiae deletion strains, locus YPL256C, strain CLN2, hits give low values 1.05 | S. cerevisiae deletion strains, locus YPR119W, strain clb2, hits give low values 1.01 | S. cerevisiae deletion strains, locus YPR141C, strain kar3, hits give low values 1.01 | S. cerevisiae deletion strains, locus YPR163C, strain tif3, hits give low values 1.03 | S. cerevisiae deletion strains, locus YPR167C, strain met16, hits give low values 1.03 | S. cerevisiae deletion strains, strain wtn01, hits give low values 1.02 | S. cerevisiae strains, strain wild type, hits give low values 1.03
active: S. cerevisiae deletion strains, locus YML120C, strain ndi1, hits give low values 0.903 | S. cerevisiae deletion strains, locus YOR290C, strain snf2, hits give low values 0.865
